For one compound, fold shift results are on record in PubChem BioAssay AID743466 (Vanderbilt Specialized Chemistry Center, 2014).

This experiment addresses Metabotropic glutamate receptor 4 (Homo sapiens) (UniProt Q14833). Description: agonist response potentiation at mGlu4 receptor – cell-based, GIRK thallium flux, mechanism study for group III mGlu PAM project, late-stage follow-up (AID 743466). To be noted: mGlu4/GIRK cells, glutamate CRC fold shift, at 10 µM, stronger effect = higher value.

Metabotropic glutamate receptor 4 (Homo sapiens), sequence (Q14833 whole entry, looked up): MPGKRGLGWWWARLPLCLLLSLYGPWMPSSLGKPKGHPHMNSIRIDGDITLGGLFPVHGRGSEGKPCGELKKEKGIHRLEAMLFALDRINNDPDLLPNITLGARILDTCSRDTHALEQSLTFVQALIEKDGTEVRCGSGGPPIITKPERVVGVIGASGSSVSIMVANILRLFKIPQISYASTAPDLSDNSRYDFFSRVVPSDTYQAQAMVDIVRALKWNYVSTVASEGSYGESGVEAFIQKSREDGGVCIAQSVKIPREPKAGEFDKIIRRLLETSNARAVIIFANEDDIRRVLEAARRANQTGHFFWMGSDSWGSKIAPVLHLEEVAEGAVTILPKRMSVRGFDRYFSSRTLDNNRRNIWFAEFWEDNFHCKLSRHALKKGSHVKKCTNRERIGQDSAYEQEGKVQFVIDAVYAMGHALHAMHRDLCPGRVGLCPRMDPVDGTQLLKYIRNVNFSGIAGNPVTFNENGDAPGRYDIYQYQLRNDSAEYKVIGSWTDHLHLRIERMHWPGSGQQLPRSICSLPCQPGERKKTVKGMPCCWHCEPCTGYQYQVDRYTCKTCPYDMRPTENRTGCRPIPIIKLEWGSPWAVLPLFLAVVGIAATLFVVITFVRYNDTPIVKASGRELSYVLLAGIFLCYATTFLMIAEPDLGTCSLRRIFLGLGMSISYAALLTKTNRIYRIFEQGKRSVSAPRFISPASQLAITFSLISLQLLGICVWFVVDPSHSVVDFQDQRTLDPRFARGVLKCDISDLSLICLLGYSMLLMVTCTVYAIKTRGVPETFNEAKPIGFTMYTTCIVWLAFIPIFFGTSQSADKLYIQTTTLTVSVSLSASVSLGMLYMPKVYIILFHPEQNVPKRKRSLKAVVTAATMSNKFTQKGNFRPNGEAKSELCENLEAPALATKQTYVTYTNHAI

With `COC(=O)c1ccc(-n2c(C)cc(C(=O)CSc3ccc(NC(C)=O)cc3)c2C)cc1`, the fold shift is 1.84.
